High-throughput results from PubChem BioAssay.
Sampled rows, rich in hits. Any-hit rate of the full collection: about 10%.
MCF10A rerep = induces DNA re-replication in MCF 10a normal breast cells; MCF 10A DNA re-replication, Hoechst nuclear intensity, 48 h; Potency, µM (titrated, usually from 46.1 µM), inactives show top-dose activity, positive = re-replication, usual class: activators; 350,000 tested, 2.9% active; note: % of control where 0% means no effect; nearly all actives have a fitted effect of over 50% in size
ELG1 DNA repair = blocks ELG1-dependent DNA repair in HEK293T cells | HEK293T ELG1-luciferase reporter, luminescence, 16 h; DNA damage induced by 5-fluorouridine | Potency, µM (doses to about 46.1 µM), inactives show at the highest dose activity change, negative = inhibition, hits mostly inhibitors | 330,000 tested, 2.3% active | AID 504467; note: % is set by controls: 0 for no effect and ±100 for the full control effect; nearly all actives have a fitted effect of over 55% in size
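HEK293T cells expressing luciferase-tagged ELG1 (2,000/well) received 5-Fluorouridine plus compound or DMSO for 16 hr at 37 °C. Luciferase was read by ONE-Glo luminescence after 30 min at room temperature.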
RORgamma inh = inhibitors of mouse ROR gamma transcriptional activity. Drosophila S2 Gal4-RORgamma UAS-luciferase reporter, 20 h. P51450. Potency, µM (titrated, usually from 53.6 µM), for inactives: at the highest dose activity change, negative = inhibition, most hits filed as inhibitors. AID 2551. 310,000 tested, 5.4% active; note: % is set by controls: 0 for no effect and ±100 for the full control effect; nearly all actives have a fitted effect of over 60% in size
Target sequence (P51450 whole entry, looked up, the tested form may be a part): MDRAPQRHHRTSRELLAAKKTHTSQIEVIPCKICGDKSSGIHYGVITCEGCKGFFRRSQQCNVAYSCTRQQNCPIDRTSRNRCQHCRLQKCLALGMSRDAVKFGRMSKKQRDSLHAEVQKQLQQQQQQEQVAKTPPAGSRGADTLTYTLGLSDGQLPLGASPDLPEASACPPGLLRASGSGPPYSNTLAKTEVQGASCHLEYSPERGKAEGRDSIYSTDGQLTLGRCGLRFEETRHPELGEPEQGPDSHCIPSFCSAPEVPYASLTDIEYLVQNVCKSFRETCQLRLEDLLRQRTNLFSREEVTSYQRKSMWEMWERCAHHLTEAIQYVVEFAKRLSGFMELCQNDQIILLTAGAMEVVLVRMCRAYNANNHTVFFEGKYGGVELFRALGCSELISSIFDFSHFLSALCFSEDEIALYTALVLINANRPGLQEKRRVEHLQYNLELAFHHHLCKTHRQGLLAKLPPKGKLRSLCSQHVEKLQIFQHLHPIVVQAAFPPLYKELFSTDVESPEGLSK
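ROR gamma transcriptional activity was tracked as Gal4-UAS luciferase output in stably transfected Drosophila Schneider cells, with compound added 1 hr before 700 uM copper sulfate induction and a 20 hr ambient-temperature incubation.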
VP16 counter = counter-screen for ROR gamma inhibitors: Gal4-VP16 reporter; Drosophila S2 Gal4-VP16 UAS-luciferase, luminescence, 20 h; Potency, µM (series often up to 53.6 µM), for inactives: top-dose activity, negative = inhibition, most hits filed as inhibitors; 310,000 tested, 3.5% active; AID 2546;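 note: Gal4-VP16 expression switched on by copper sulfate through the metallothionein promoter; % is set by controls: 0 for no effect and ±100 for the full control effect; nearly all actives have a fitted effect of over 50% in size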
SW480 rerep = induces DNA re-replication in SW480 colon adenocarcinoma cells. SW480 DNA re-replication, Hoechst DNA content imaging, 48 h. Potency, µM (titrated, usually from 46.1 µM), for inactives: at the top dose re-replication activation, usual class: activators. 340,000 tested, 1.8% active. AID 624297; note: % of control where 0% means no effect; nearly all actives have a fitted effect of over 55% in size
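Hoechst fluorescence of nuclei (405 nm excitation, 500-530 nm emission) measured by plate-scanning imager after 48 hr compound exposure at 37 C; re-replication scored as increased number of nuclei with elevated intensity.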
Numbers without * were called inactive; u = inconclusive; x = not tested or not shown; [ ] = dose if it differs, or a comment. Calls come from the whole dose curve; as a rule, active = well fitted curve in the direction sought with a large enough effect; inconclusive = small, poorly fitted or top-dose-only effect, or another doubt; inactive = no such curve, though single readings can be large; an effect the other way counts as inactive or inconclusive. Potency is the fitted concentration of half-maximal effect.

SMILES | MCF10A rerep | ELG1 DNA repair | RORgamma inh | VP16 counter | SW480 rerep
CCN(CC)S(=O)(=O)c1ccc(N2CCOCC2)c(NC(=O)C23CC4CC(CC(Cl)(C4)C2)C3)c1 | u | 9.2µM* | 31% | -9% | -27%
Cn1cccc1C(=O)NCC(c1ccc(F)cc1)N1CCOCC1 (configuration not stated) | 29% | u | 24% | -7% | 9%
C=CC[C@H](CC(=O)NCCO)C(=O)NC[C@@H](OC(=O)[C@@H](CC=C)Cc1ccc(F)cc1)c1ccccc1 | 19% | -9% | x | x | 0%
C[C@@H]1CCN(C(=O)[C@H](CCCNC(=N)N)NS(=O)(=O)c2cccc3c2NC[C@H](C)C3)[C@@H](C(=O)O)C1 | -1% | x | -3%[10 µM] | -3% | 4%
c1ccc(CN2C3=NCCN3c3ccccc32)cc1 | -2% | -21% | -22% | -5% | u
CCCC(C)NC(=S)Nc1cc(C)cc(C)c1 (configuration not stated) | 5% | -18% | 1.4µM* | 6.3µM* | 1%
Cc1cnn(CCC(=O)NNC(=S)Nc2ccc(F)cc2)c1 | 20% | u | 0.45µM* | 2.8µM* | -2%
OC(CN1CCCCC1)Cn1c2ccccc2c2ccccc21 (configuration not stated) | 0% | -15% | -43% | -8% | -25%
CC(C)Oc1cccc(C(=O)NC2=NCCS2)c1 | -2% | u | u | -8%[10 µM] | -10%
CC1CCN(c2nc(CN3CCCCC3)nc3scc(-c4ccccc4)c23)CC1 | 2% | -16% | 10µM* | 22µM* | -7%
O=C(NCCNS(=O)(=O)c1ccccc1Cl)c1cc(OCC(F)(F)F)ccc1OCC(F)(F)F | 15% | 15µM* | 21% | 2% | -3%
COc1ccc(/C=N/Nc2nccnc2Cl)cc1 | -1% | u | u | u | -2%
O=C(N/N=C/c1ccccn1)c1ccc([N+](=O)[O-])cc1 | -5% | u | 1% | -13% | -1%
Cc1noc(NS(=O)(=O)c2ccc(NC(=O)c3cc(S(=O)(=O)Nc4ccc(F)cc4)ccc3Cl)cc2)c1C | 0% | x | x | x | 2%
COc1ccc(/C=C2/CCC(CN3CCOCC3)C2=O)cc1 (configuration not stated) | u | x | x | x | 15µM*
C=CCN1C(=O)C2(NC(=O)c3ccccc3N2)c2ccccc21 (configuration not stated) | u | 8% | 1% | -4% | 18µM*
CCc1ccc(OCC(=O)NNC(=O)Cc2ccc(S(=O)(=O)N3CCOCC3)s2)cc1 | -2% | 3% | x | x | -3%
O=C(NCCc1ccccn1)c1ccc(OC2CCN(CCc3ccccc3)CC2)cc1 | 5% | u | -35% | -18% | 5%
COc1cccc(/C=N/NC(=O)NC2CCCCC2)c1O | -1% | u | 6.3µM* | 8.9µM* | 3%
COc1ccc(-c2sc3ccc(N4CCOCC4)cc3c2C#CC2(O)CCCCC2)cc1 | u | -19% | x | x | u
COc1ccc2oc(=O)c(-c3cn4ccc(C)cc4n3)cc2c1 | 15µM* | u | -5% | -16% | u
Cc1ccccc1-c1noc(CNC(=O)c2ccco2)n1 | -9% | -5% | -43% | -1% | 6%
C=CCOc1ccc2nc(NC(=O)OC)[nH]c2c1 | 1.5µM* | u | u | 7% | 1.3µM*
COc1ccc(-c2noc(CNC(=O)c3ccoc3C)n2)cc1 | 2% | 0% | 22% | 5% | -8%
CCCn1c(SCC(=O)Nc2ccccc2C(=O)OC)nc2c1c(=O)n(C)c(=O)n2C | 2% | 2% | 14%[0.365 µM] | x | -9%
SMILES | MCF10A rerep | ELG1 DNA repair | RORgamma inh | VP16 counter | SW480 rerep
CCC(C)NC(=S)Nc1ccccc1 (configuration not stated) | 5% | u | 5.6µM* | u | -1%
Cc1ccc(S(=O)(=O)Nc2cc(Cl)c(O)c3ncccc23)cc1 | u | u | 0.71µM* | 1.3µM* | 5.2µM*
COc1ccc(Cl)cc1NC(=O)NNC(=O)c1ccccn1 | 2% | 3% | 4.5µM* | 7.1µM* | 16%
COc1ccccc1NC(=S)NCCc1ccc(F)cc1 | 18% | -9% | 5µM* | -2%[10 µM] | -13%
CCCS/C(N)=N/N=C/c1cc(C)ccc1O | u | u | 0.89µM* | 2µM* | u
COCCSc1nnc(NS(=O)(=O)c2ccc(F)cc2)s1 | -12% | -1% | 3% | -6% | -1%
Cc1ccc(C2OC3=C(C(=O)CC(C)(C)C3)C(N)=C2C#N)o1 (configuration not stated) | 8% | -13% | 2% | -5% | 0%
FC(F)(F)c1cccc(CN2CCN(c3ncccn3)CC2)c1 | -4% | x | x | x | -22%
CC(C)Nc1nnc(SCC(=O)c2c(N)n(Cc3ccccc3)c(=O)n(C)c2=O)s1 | -1% | 18µM* | 7% | -13% | -4%
O=C(Nc1ccccc1N1CCCCC1)c1cc(S(=O)(=O)N2CCOCC2)ccc1F | 12µM* | -24% | x | x | 16%
COc1ccc(-c2nc(CN3CCCCC3c3nccn3C)c(C)o2)c(C)c1C (configuration not stated) | 9% | u | 4.5µM* | u | u
CCCn1c(SCC(=O)N2CCN(c3ccc(OC)cc3)CC2)nc2c1c(=O)n(C)c(=O)n2C | u | 21µM* | 41% | -7% | -3%
CC(C)C[C@H](NC(=O)c1nc[nH]c1C(=O)N[C@@H](CC(C)C)C(=O)OCc1ccccc1)C(=O)OCc1ccccc1 | u | -20% | 7.1µM* | u | u
COc1cc(C=O)ccc1OC(=O)c1ccc(C(C)C)cc1 | 7% | -17% | u | u | -7%
CC1CCCCN1CCNC(=O)C1CCCN(c2ncnc3c2nc2n3CCCCC2)C1 (configuration not stated) | 3% | 1% | -31% | -2% | -19%
CC(C)(C)c1ccc(C(=O)Nc2cccc3c(=O)[nH][nH]c(=O)c23)cc1 | u | u | u | 3.5µM* | u
O=C(Nc1nnc(-c2cccnc2)o1)c1cccc([N+](=O)[O-])c1 | x | 18µM* | 0.79µM* | 1.1µM* | x
O=C(Nc1ccccc1N1CCCC1)c1ccc([N+](=O)[O-])o1 | 23µM* | u | 2µM* | u | 5.2µM*
Cc1ccc2c(c1)C1(C=CC(=O)C=C1)CC(=O)N2C | x | x | -13% | 4% | x
COc1ccc(/C=C2\CCC(C3CCCC3)C2=O)cc1 (configuration not stated) | -8% | u | 30% | 1% | -1%
Clc1ccc(CN2CCN(c3ncccn3)CC2)cc1 | 18% | -9% | 11% | 3% | -12%
Cn1c(-c2sc3ccccc3c2Cl)n[nH]c1=S | 0% | 4% | u | u | -3%
CCOc1ccc(N2CC(C(=O)Nc3ccncc3)CC2=O)cc1 (configuration not stated) | 0% | 0% | -1% | 0% | -3%
Cc1cc(NC(=O)c2ccc(Cl)cc2)cc(C)c1OCC(=O)N1CCOCC1 | -2% | u | u | u | -3%
O=C1C=CC(=O)C(C2=C3C(=O)N(CCc4ccccc4)CC(=O)N3CCC2)=C1 | 7.3µM* | u | u | 7.9µM* | u
CCCCCN(C(=O)CCC(=O)OCC(=O)N1CCCC(C)C1)c1c(N)n(CCCC)c(=O)[nH]c1=O (configuration not stated) | 0% | 0% | -7% | 0% | -7%
C(=C\c1nc(-c2cccnc2)no1)/c1ccccc1 | 8% | u | 4.5µM* | u | -5%
